Results from paper PMC11006913.
Substitutions are numbered along the chain they refer to.

Columns and labels:
Assay in all cases: PBM; 200 nM protein, PBS
Details in all cases: dsDNA, one strand shown
HOXB9 [1] = target: HOXB9 (Homo sapiens, UniProt P17482 171-250, T197M)
HOXC9 [2] = target: HOXC9 (Homo sapiens, UniProt P31274 178-260, K195R)
VENTX = target: T1, VENTX (Homo sapiens, UniProt O95231 78-163)
T1 sequence: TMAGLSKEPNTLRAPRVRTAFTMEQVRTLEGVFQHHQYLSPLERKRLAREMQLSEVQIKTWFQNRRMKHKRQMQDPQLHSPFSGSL

HOXA7 [3] = target: HOXA7 (Homo sapiens, UniProt P31268 116-202)
HOXC10 [4] = target: HOXC10 (Homo sapiens, UniProt Q9NYD6 254-340)
PAX4 [5] = target: T2, PAX4 (Homo sapiens, UniProt O43316 9-242, R200K)
T2 sequence: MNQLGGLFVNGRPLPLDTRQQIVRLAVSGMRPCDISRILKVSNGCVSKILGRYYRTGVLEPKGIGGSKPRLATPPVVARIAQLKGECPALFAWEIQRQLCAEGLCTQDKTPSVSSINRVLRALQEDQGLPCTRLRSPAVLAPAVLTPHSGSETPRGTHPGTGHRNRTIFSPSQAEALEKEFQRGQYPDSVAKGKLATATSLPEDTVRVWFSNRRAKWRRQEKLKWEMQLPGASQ

PAX4 [6] = target: T3, PAX4 (Homo sapiens, UniProt O43316 9-242)
T3 sequence: T2 sequence with K192R

HOXB9 [7] = target: HOXB9 (Homo sapiens, UniProt P17482 171-250)
HOXC9 [8] = target: HOXC9 (Homo sapiens, UniProt P31274 178-260)
HOXC9 [9] = target: HOXC9 (Homo sapiens, UniProt P31274 178-260, R193K)
PAX4 [10] = target: T4, PAX4 (Homo sapiens, UniProt O43316 9-242, F177V)
T4 sequence: T2 sequence with F169V, K192R

HOXC10 [11] = target: HOXC10 (Homo sapiens, UniProt Q9NYD6 254-340, K271E)
PAX4 [12] = target: T5, PAX4 (Homo sapiens, UniProt O43316 9-242, F177Y)
T5 sequence: T2 sequence with F169Y, K192R

VAX1 = VAX1 (Homo sapiens, UniProt Q5SQQ9 86-172)
HOXB9 [13] = target: HOXB9 (Homo sapiens, UniProt P17482 171-250, R186Q)
HOXC9 [14] = target: HOXC9 (Homo sapiens, UniProt P31274 178-260, R222W)
PAX4 [15] = target: T6, PAX4 (Homo sapiens, UniProt O43316 9-242, R227W)
T6 sequence: T2 sequence with K192R, R219W

HOXA2 [16] = target: HOXA2 (Homo sapiens, UniProt O43364 129-215, Y150S)
HOXA7 [17] = target: HOXA7 (Homo sapiens, UniProt P31268 116-202, W177C)
HOXA2 [18] = target: HOXA2 (Homo sapiens, UniProt O43364 129-215)
Sequence of HOXA2 (Homo sapiens, UniProt O43364 129-215) (O43364 129-215): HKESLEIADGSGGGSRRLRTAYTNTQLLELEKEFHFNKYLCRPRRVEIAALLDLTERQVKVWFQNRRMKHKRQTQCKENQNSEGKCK

Sequence of HOXA2 (Homo sapiens, UniProt O43364 129-215, Y150S) (O43364 129-215 Y150S): as the sequence (O43364 129-215) above, with Y22S counted along it
Sequence of HOXB9 (Homo sapiens, UniProt P17482 171-250, T197M) (P17482 171-250 T197M): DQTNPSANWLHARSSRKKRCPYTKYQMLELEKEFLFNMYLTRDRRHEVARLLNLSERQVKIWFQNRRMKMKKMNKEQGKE
Sequence of HOXB9 (Homo sapiens, UniProt P17482 171-250) (P17482 171-250): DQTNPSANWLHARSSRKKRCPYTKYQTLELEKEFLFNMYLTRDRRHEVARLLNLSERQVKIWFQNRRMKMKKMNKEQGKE
Sequence of HOXC9 (Homo sapiens, UniProt P31274 178-260, K195R) (P31274 178-260 K195R): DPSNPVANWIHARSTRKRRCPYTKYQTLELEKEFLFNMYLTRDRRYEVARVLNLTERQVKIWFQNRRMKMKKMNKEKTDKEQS
Sequence of HOXA7 (Homo sapiens, UniProt P31268 116-202) (P31268 116-202): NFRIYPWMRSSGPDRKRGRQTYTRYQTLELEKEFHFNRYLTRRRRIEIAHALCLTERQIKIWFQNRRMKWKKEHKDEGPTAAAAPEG
Sequence of HOXB9 (Homo sapiens, UniProt P17482 171-250, R186Q) (P17482 171-250 R186Q): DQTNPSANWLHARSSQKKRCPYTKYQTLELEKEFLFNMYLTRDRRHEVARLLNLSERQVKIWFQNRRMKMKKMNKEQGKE
Sequence of HOXC9 (Homo sapiens, UniProt P31274 178-260, R222W) (P31274 178-260 R222W): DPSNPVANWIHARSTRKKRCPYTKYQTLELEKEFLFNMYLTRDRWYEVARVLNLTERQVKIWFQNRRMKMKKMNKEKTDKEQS
Sequence of HOXC10 (Homo sapiens, UniProt Q9NYD6 254-340) (Q9NYD6 254-340): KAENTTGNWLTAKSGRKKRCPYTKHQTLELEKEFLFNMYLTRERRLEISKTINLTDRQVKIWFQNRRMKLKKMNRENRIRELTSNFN
Sequence of HOXA7 (Homo sapiens, UniProt P31268 116-202, W177C) (P31268 116-202 W177C): as the sequence (P31268 116-202) above, with W62C counted along it
Sequence of VAX1 (Q5SQQ9 86-172): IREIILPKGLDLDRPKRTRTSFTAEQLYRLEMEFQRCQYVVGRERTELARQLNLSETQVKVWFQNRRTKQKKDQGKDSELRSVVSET
Sequence of HOXC9 (Homo sapiens, UniProt P31274 178-260, R193K) (P31274 178-260 R193K): as the sequence (P31274 178-260 R222W) above, with R16K, W45R counted along it
Sequence of HOXC9 (Homo sapiens, UniProt P31274 178-260) (P31274 178-260): as the sequence (P31274 178-260 R222W) above, with W45R counted along it
Sequence of HOXC10 (Homo sapiens, UniProt Q9NYD6 254-340, K271E) (Q9NYD6 254-340 K271E): as the sequence (Q9NYD6 254-340) above, with K18E counted along it

Row | Sequence | binding signal (HOXB9 [1]) | binding signal (HOXC9 [2]) | binding signal (VENTX) | binding signal (HOXA7 [3]) | binding signal (HOXC10 [4]) | binding signal (PAX4 [5]) | binding signal (PAX4 [6]) | binding signal (HOXB9 [7]) | binding signal (HOXC9 [8]) | binding signal (HOXC9 [9]) | binding signal (PAX4 [10]) | binding signal (HOXC10 [11]) | binding signal (PAX4 [12]) | binding signal (VAX1) | binding signal (HOXB9 [13]) | binding signal (HOXC9 [14]) | binding signal (PAX4 [15]) | binding signal (HOXA2 [16]) | binding signal (HOXA7 [17]) | binding signal (HOXA2 [18])
1 | TAATTACA | 10.3 upbm affinity estimate (log intensity, higher = more binding, comparable within an allelic series) | 12.9 upbm affinity estimate (log intensity, higher = more binding, comparable within an allelic series) | 12.7 upbm affinity estimate (log intensity, higher = more binding, comparable within an allelic series) | 12.1 upbm affinity estimate (log intensity, higher = more binding, comparable within an allelic series) | 12.3 upbm affinity estimate (log intensity, higher = more binding, comparable within an allelic series) | 11.9 upbm affinity estimate (log intensity, higher = more binding, comparable within an allelic series) | 12.4 upbm affinity estimate (log intensity, higher = more binding, comparable within an allelic series) | 12.1 upbm affinity estimate (log intensity, higher = more binding, comparable within an allelic series) | 12.8 upbm affinity estimate (log intensity, higher = more binding, comparable within an allelic series) | 12.9 upbm affinity estimate (log intensity, higher = more binding, comparable within an allelic series) | 10.8 upbm affinity estimate (log intensity, higher = more binding, comparable within an allelic series) | 12.3 upbm affinity estimate (log intensity, higher = more binding, comparable within an allelic series) | 11.2 upbm affinity estimate (log intensity, higher = more binding, comparable within an allelic series) | 13.6 upbm affinity estimate (log intensity, higher = more binding, comparable within an allelic series) | 11.8 upbm affinity estimate (log intensity, higher = more binding, comparable within an allelic series) | 11 upbm affinity estimate (log intensity, higher = more binding, comparable within an allelic series) | 11.2 upbm affinity estimate (log intensity, higher = more binding, comparable within an allelic series) | 11 upbm affinity estimate (log intensity, higher = more binding, comparable within an allelic series) | 8.98 upbm affinity estimate (log intensity, higher = more binding, comparable within an allelic series) | 13.3 upbm affinity estimate (log intensity, higher = more binding, comparable within an allelic series)
2 | GTAATTAC | 10.6 upbm affinity estimate (log intensity, higher = more binding, comparable within an allelic series) | 13.1 upbm affinity estimate (log intensity, higher = more binding, comparable within an allelic series) | 12.9 upbm affinity estimate (log intensity, higher = more binding, comparable within an allelic series) | 12.5 upbm affinity estimate (log intensity, higher = more binding, comparable within an allelic series) | 12.5 upbm affinity estimate (log intensity, higher = more binding, comparable within an allelic series) | 12 upbm affinity estimate (log intensity, higher = more binding, comparable within an allelic series) | 12.5 upbm affinity estimate (log intensity, higher = more binding, comparable within an allelic series) | 12.3 upbm affinity estimate (log intensity, higher = more binding, comparable within an allelic series) | 13.1 upbm affinity estimate (log intensity, higher = more binding, comparable within an allelic series) | 13.2 upbm affinity estimate (log intensity, higher = more binding, comparable within an allelic series) | 10.6 upbm affinity estimate (log intensity, higher = more binding, comparable within an allelic series) | 12.6 upbm affinity estimate (log intensity, higher = more binding, comparable within an allelic series) | 11.1 upbm affinity estimate (log intensity, higher = more binding, comparable within an allelic series) | 13.9 upbm affinity estimate (log intensity, higher = more binding, comparable within an allelic series) | 12.1 upbm affinity estimate (log intensity, higher = more binding, comparable within an allelic series) | 11 upbm affinity estimate (log intensity, higher = more binding, comparable within an allelic series) | 11 upbm affinity estimate (log intensity, higher = more binding, comparable within an allelic series) | 11.2 upbm affinity estimate (log intensity, higher = more binding, comparable within an allelic series) | 9.01 upbm affinity estimate (log intensity, higher = more binding, comparable within an allelic series) | 13.4 upbm affinity estimate (log intensity, higher = more binding, comparable within an allelic series)
3 | TAATTATA | 10.3 upbm affinity estimate (log intensity, higher = more binding, comparable within an allelic series) | 12.8 upbm affinity estimate (log intensity, higher = more binding, comparable within an allelic series) | 12.4 upbm affinity estimate (log intensity, higher = more binding, comparable within an allelic series) | 11.8 upbm affinity estimate (log intensity, higher = more binding, comparable within an allelic series) | 12.3 upbm affinity estimate (log intensity, higher = more binding, comparable within an allelic series) | 11.7 upbm affinity estimate (log intensity, higher = more binding, comparable within an allelic series) | 12.2 upbm affinity estimate (log intensity, higher = more binding, comparable within an allelic series) | 11.9 upbm affinity estimate (log intensity, higher = more binding, comparable within an allelic series) | 12.8 upbm affinity estimate (log intensity, higher = more binding, comparable within an allelic series) | 12.7 upbm affinity estimate (log intensity, higher = more binding, comparable within an allelic series) | 10.7 upbm affinity estimate (log intensity, higher = more binding, comparable within an allelic series) | 12.2 upbm affinity estimate (log intensity, higher = more binding, comparable within an allelic series) | 11 upbm affinity estimate (log intensity, higher = more binding, comparable within an allelic series) | 13.3 upbm affinity estimate (log intensity, higher = more binding, comparable within an allelic series) | 11.6 upbm affinity estimate (log intensity, higher = more binding, comparable within an allelic series) | 11.2 upbm affinity estimate (log intensity, higher = more binding, comparable within an allelic series) | 11.1 upbm affinity estimate (log intensity, higher = more binding, comparable within an allelic series) | 11.1 upbm affinity estimate (log intensity, higher = more binding, comparable within an allelic series) | 9 upbm affinity estimate (log intensity, higher = more binding, comparable within an allelic series) | 13 upbm affinity estimate (log intensity, higher = more binding, comparable within an allelic series)
4 | AATTAATG | 10.2 upbm affinity estimate (log intensity, higher = more binding, comparable within an allelic series) | 12.8 upbm affinity estimate (log intensity, higher = more binding, comparable within an allelic series) | 12.5 upbm affinity estimate (log intensity, higher = more binding, comparable within an allelic series) | 11.9 upbm affinity estimate (log intensity, higher = more binding, comparable within an allelic series) | 12.2 upbm affinity estimate (log intensity, higher = more binding, comparable within an allelic series) | 11.9 upbm affinity estimate (log intensity, higher = more binding, comparable within an allelic series) | 12.5 upbm affinity estimate (log intensity, higher = more binding, comparable within an allelic series) | 12.1 upbm affinity estimate (log intensity, higher = more binding, comparable within an allelic series) | 12.8 upbm affinity estimate (log intensity, higher = more binding, comparable within an allelic series) | 12.8 upbm affinity estimate (log intensity, higher = more binding, comparable within an allelic series) | 10.6 upbm affinity estimate (log intensity, higher = more binding, comparable within an allelic series) | 12 upbm affinity estimate (log intensity, higher = more binding, comparable within an allelic series) | 11.2 upbm affinity estimate (log intensity, higher = more binding, comparable within an allelic series) | 13.1 upbm affinity estimate (log intensity, higher = more binding, comparable within an allelic series) | 11.8 upbm affinity estimate (log intensity, higher = more binding, comparable within an allelic series) | 11 upbm affinity estimate (log intensity, higher = more binding, comparable within an allelic series) | 11.1 upbm affinity estimate (log intensity, higher = more binding, comparable within an allelic series) | 11 upbm affinity estimate (log intensity, higher = more binding, comparable within an allelic series) | 8.87 upbm affinity estimate (log intensity, higher = more binding, comparable within an allelic series) | 12.5 upbm affinity estimate (log intensity, higher = more binding, comparable within an allelic series)
5 | AATAATTA | 10.3 upbm affinity estimate (log intensity, higher = more binding, comparable within an allelic series) | 12.7 upbm affinity estimate (log intensity, higher = more binding, comparable within an allelic series) | 12.4 upbm affinity estimate (log intensity, higher = more binding, comparable within an allelic series) | 11.9 upbm affinity estimate (log intensity, higher = more binding, comparable within an allelic series) | 12.2 upbm affinity estimate (log intensity, higher = more binding, comparable within an allelic series) | 11.8 upbm affinity estimate (log intensity, higher = more binding, comparable within an allelic series) | 12.3 upbm affinity estimate (log intensity, higher = more binding, comparable within an allelic series) | 11.9 upbm affinity estimate (log intensity, higher = more binding, comparable within an allelic series) | 12.7 upbm affinity estimate (log intensity, higher = more binding, comparable within an allelic series) | 12.6 upbm affinity estimate (log intensity, higher = more binding, comparable within an allelic series) | 10.8 upbm affinity estimate (log intensity, higher = more binding, comparable within an allelic series) | 11.9 upbm affinity estimate (log intensity, higher = more binding, comparable within an allelic series) | 11.1 upbm affinity estimate (log intensity, higher = more binding, comparable within an allelic series) | 13.3 upbm affinity estimate (log intensity, higher = more binding, comparable within an allelic series) | 11.6 upbm affinity estimate (log intensity, higher = more binding, comparable within an allelic series) | 11.1 upbm affinity estimate (log intensity, higher = more binding, comparable within an allelic series) | 11.2 upbm affinity estimate (log intensity, higher = more binding, comparable within an allelic series) | 10.9 upbm affinity estimate (log intensity, higher = more binding, comparable within an allelic series) | 9.07 upbm affinity estimate (log intensity, higher = more binding, comparable within an allelic series) | 12.9 upbm affinity estimate (log intensity, higher = more binding, comparable within an allelic series)
6 | GATAATTA | 10.5 upbm affinity estimate (log intensity, higher = more binding, comparable within an allelic series) | 12.9 upbm affinity estimate (log intensity, higher = more binding, comparable within an allelic series) | 12.8 upbm affinity estimate (log intensity, higher = more binding, comparable within an allelic series) | 12.2 upbm affinity estimate (log intensity, higher = more binding, comparable within an allelic series) | 12.2 upbm affinity estimate (log intensity, higher = more binding, comparable within an allelic series) | 12 upbm affinity estimate (log intensity, higher = more binding, comparable within an allelic series) | 12.6 upbm affinity estimate (log intensity, higher = more binding, comparable within an allelic series) | 11.9 upbm affinity estimate (log intensity, higher = more binding, comparable within an allelic series) | 12.8 upbm affinity estimate (log intensity, higher = more binding, comparable within an allelic series) | 12.8 upbm affinity estimate (log intensity, higher = more binding, comparable within an allelic series) | 10.8 upbm affinity estimate (log intensity, higher = more binding, comparable within an allelic series) | 12.2 upbm affinity estimate (log intensity, higher = more binding, comparable within an allelic series) | 11.3 upbm affinity estimate (log intensity, higher = more binding, comparable within an allelic series) | 13.7 upbm affinity estimate (log intensity, higher = more binding, comparable within an allelic series) | 11.8 upbm affinity estimate (log intensity, higher = more binding, comparable within an allelic series) | 11.1 upbm affinity estimate (log intensity, higher = more binding, comparable within an allelic series) | 11.2 upbm affinity estimate (log intensity, higher = more binding, comparable within an allelic series) | 10.9 upbm affinity estimate (log intensity, higher = more binding, comparable within an allelic series) | 9.01 upbm affinity estimate (log intensity, higher = more binding, comparable within an allelic series) | 13.2 upbm affinity estimate (log intensity, higher = more binding, comparable within an allelic series)
